Mdm2 MdmX PPI = inhibitors of human Mdm2-MdmX association, primary screen, cell-based, luminescence, split luciferase, SaOS-2, uHTS. SaOS-2 split-luciferase Mdm2/MdmX complementation. 330,000 tested, 3% active. inhibition, % at 8 µM. Protein Mdm4 (Homo sapiens) + E3 ubiquitin-protein ligase Mdm2 (Homo sapiens), …. AID 485346, 2010;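 active = inhibition of at least 50% at 8 µM in the primary screen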
Target sequence (O15151 whole entry, looked up): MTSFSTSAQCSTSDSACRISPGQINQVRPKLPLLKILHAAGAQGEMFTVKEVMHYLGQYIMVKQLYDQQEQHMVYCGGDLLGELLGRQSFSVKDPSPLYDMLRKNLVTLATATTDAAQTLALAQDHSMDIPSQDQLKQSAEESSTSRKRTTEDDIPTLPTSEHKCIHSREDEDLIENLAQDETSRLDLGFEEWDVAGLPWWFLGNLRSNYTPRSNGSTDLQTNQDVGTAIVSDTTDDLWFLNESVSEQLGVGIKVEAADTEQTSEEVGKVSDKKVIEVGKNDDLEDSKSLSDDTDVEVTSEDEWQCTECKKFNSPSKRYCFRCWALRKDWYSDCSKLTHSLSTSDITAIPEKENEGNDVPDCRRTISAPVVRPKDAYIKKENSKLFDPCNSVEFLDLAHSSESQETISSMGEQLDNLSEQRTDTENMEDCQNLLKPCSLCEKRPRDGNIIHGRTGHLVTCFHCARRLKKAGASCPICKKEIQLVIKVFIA
Target sequence (Q00987 whole entry, looked up): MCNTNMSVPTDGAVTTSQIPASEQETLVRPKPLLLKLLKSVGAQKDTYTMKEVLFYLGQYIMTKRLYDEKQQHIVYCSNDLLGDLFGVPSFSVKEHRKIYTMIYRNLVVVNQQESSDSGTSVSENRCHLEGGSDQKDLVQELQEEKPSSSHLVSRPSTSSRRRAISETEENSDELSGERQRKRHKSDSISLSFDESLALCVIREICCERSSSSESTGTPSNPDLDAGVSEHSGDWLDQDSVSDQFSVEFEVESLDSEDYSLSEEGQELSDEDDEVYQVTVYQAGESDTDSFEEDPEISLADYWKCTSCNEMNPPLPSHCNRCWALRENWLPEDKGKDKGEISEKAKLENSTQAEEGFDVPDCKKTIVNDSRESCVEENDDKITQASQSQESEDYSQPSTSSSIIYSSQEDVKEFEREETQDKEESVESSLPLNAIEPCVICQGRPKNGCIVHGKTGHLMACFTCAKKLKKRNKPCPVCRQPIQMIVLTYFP
A1 inh = caspase 3/7 activation in MEF A1-2A-BIM cells, primary screen, A1 inhibitor project, cell-based, luminescence, HTS; Caspase-Glo 3/7 luminescence, 3 h; percent of clofoctol response, vehicle zero; caspase activation, % (test concentration not listed); 330,000 tested, 0.066% active; AID 2462, 2010;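 active = over half of replicate activation scores above 10%, or exactly half above 10 with the replicate mean above 10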
CSC inhib = cancer stem cell viability inhibitors, primary screen, luminescence; cancer stem cell-like cells viability; inhibition, % at 7.5 µM; 300,000 tested, 1.1% active; AID 2717, 2010; in the data active = inhibition above about 75%; tested in HMLE shEcad cells
Beta apoptosis = inhibitors of cytokine-induced beta cell apoptosis, primary screen, luminescence. protection from apoptosis, % (test concentration not listed). INS-1E cytokine-induced death, ATP luminescence, 48 h; percent of positive-control rescue, neutral wells zero. 300,000 tested, 0.8% active. AID 435005, 2010;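 active = Every replicate reaches about 75%, or at least half do and their mean reaches it too, limit read from the data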;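 also: 0% = cytokine-treated negative control wells and 100% = positive control rescue; higher means more ATP so stronger rescue from cytokine killing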
aSyn UTR inh = MLPCN primary screen, SNCA 5' untranslated region; alpha-synuclein 5'UTR reporter, inhibitor activity; inhibition, % (tested at 7.5 µM); 300,000 tested, 0.82% active; in the data active = inhibition above about 60%;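 also: H4 neuroglioblastoma cells stably carrying SNCA 5'UTR luciferase fusion; 0% = DMSO wells and 100% = positive control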
* hit, by the source's call; ? = inconclusive; . = not tested or not shown; ! = a repeat was not active. Shown are actives, neighbours in structure and some others; about 4.1% of the full set was active somewhere.

SMILES	Mdm2 MdmX PPI	A1 inh	CSC inhib	Beta apoptosis	aSyn UTR inh
CN1CCN(c2ccc(S(=O)(=O)N3CCCCC3)cc2NC(=O)/C=C/c2ccc(Cl)c([N+](=O)[O-])c2)CC1	45.3	0.4	98.4*	.	-47.4
O=C(O)c1cccc(N/N=C(\N=Nc2ccccc2)c2ccccc2)c1	21.4	-0.9	88.1*	-0.7	-60.8
CCOc1ccc(CCNC(=O)CSCC(=O)Nc2cccc(C)c2)cc1OCC	-3.3	-0.3	-3.6	-7.2	13.9
CCn1c(SCC(=O)N2CCN(c3ccc(F)cc3)CC2)nc2ccccc2c1=O	8.3	0.5	76.9*	-0.8	21.3
CCN1C(=O)C(O)(CC(=O)/C=C/C=C/c2ccccc2)c2ccccc21 (stereo not drawn)	27.4	-0.9	17.1	-6.2	-20.9
COc1ccc(C(=O)N/N=C/c2sc3ccccc3c2O)cc1	.	-1.2	?	96.2*	83.8*
Clc1ccccc1Cn1c(/C=C/c2ccco2)nc2ccccc21	.	0.4	112.3*	-5.8	-30.8
CCC(Sc1nc2ncccc2[nH]1)C(=O)N1CCOCC1 (stereo not drawn)	-3.4	0.7	-9.3	-1.8	0.0
COc1ccc(-c2cn3cc(C)ccc3n2)cc1F	15.7	0.4	-9.2	-4.0	77.5*
N#Cc1c(-c2ccncc2)cc(-c2ccc(F)cc2)nc1N	15.9	-0.4	-10.9	7.4	46.7
CC1Nc2ccc(C(=O)NC3CCCCC3)cc2NC1=O (stereo not drawn)	6.6	-0.1	-10.2	-0.5	6.3
Cc1cc(C)c(CN2CCN(C(=O)Cn3cnc4c(OCc5ccccc5)ncnc43)CC2)c(C)c1	44.9	-0.9	.	76.6*	.
C=CC[n+]1c(-c2ccc(C)cc2)csc1Nc1ccc(NC(C)=O)cc1	.	.	.	.	100.4*
C=CCn1c(SCc2c(C)noc2C)nc2sc3c(c2c1=O)CCCCC3	39.1	0.9	94.4*	.	64.7*
CCCCc1nc(C(N)=O)c2[nH]c(=O)n(-c3ccc(OCC)cc3)c2n1	-14.8	0.1	-7.8	-3.1	3.9
Clc1ccc2c(N/N=C/c3cccc(Br)c3)ccnc2c1	.	-1.2	80.2*	80.6*	-17.9
COCCN(C(=O)C1CCCO1)c1c(N)n(CC(C)C)c(=O)[nH]c1=O (stereo not drawn)	-9.8	0.3	-5.3	-6.3	.
CCN(C(=O)CSc1nc(-c2cccs2)nc2ccccc12)C1CCS(=O)(=O)C1 (stereo not drawn)	21.7	0.3	.	-19.1	.
CC(C)N1CCc2c(sc(NC(=O)c3ccc4ccccc4c3)c2C(N)=O)C1	40.5	0.6	78.6*	24.8	-97.0
CCOc1ccc(NC(=O)c2ccc(NS(=O)(=O)c3cccs3)cc2)cc1	7.2	0.3	10.7	3.3	-28.6
O=C(O)CN1C(=O)/C(=C\c2cc([N+](=O)[O-])ccc2OCc2ccccc2Cl)SC1=S	-17.1	0.3	1.9	10.3	-3.7
C#CCN1C(=O)C2(OCCO2)c2ccccc21	22.3	-0.4	-5.4	-7.6	13.5
O=C1CC/C=C\C[C@@H](CC(=O)N(CCO)Cc2ccccc2)C(=O)N2CCC[C@H]2CO1	-0.6	1.4	-7.0	-3.4	.
CC(CN1C(C)CCCC1C)OC(=O)c1ccc(F)cc1 (stereo not drawn)	-15.1	-0.6	-16.2	-3.2	20.3
CC(C)c1ccccc1NC(=O)COC(=O)CCN1C(=O)/C(=C\C=C\c2ccccc2)SC1=S	-2.0	-0.8	5.0	5.8	73.0*
SMILES	Mdm2 MdmX PPI	A1 inh	CSC inhib	Beta apoptosis	aSyn UTR inh
Cc1ccc(C(=O)NCc2ccco2)c(C)c1	-29.3	0.6	-6.1	-4.3	-47.2
O=C(COc1ccccc1)NNc1nc2c(F)cc(F)cc2s1	18.3	0.3	-13.9	-5.7	-37.7
Cc1ccc(Nc2nc(N)c([N+](=O)[O-])c(NCc3ccco3)n2)cc1C	-2.6	-0.6	84.0*	7.0	-54.6
O=c1c2ccccc2nc(COc2ccccc2)n1/N=C/c1cc([N+](=O)[O-])ccc1O	24.8	-4.3	75.5*	79.1*	38.1
Cc1ccccc1NC(=S)N/N=C/c1ccc(O)cc1O	29.1	-0.4	69.7	86.8*	-38.0
CC(C)Cn1c(O)c(N=NC(=O)c2cccc(S(=O)(=O)N3CCCCC3)c2)c2ccccc21	37.0	0.0	91.4*	37.5	24.7
CC(C)CNc1nc(N)c([N+](=O)[O-])c(NCc2ccccc2)n1	31.2	0.3	-8.9	-5.2	77.0*
Clc1cccc(CN2CCSCC2)c1	-15.0	0.8	-3.5	-6.6	-17.2
O=C(NCc1ccco1)c1cc2cc(Br)ccc2o1	-8.0	-1.1	-4.7	-0.1	-45.6
COc1ccc(/C=C2/C(=O)N(c3nc4ccccc4s3)N=C2CSc2ccc(Cl)cc2)cc1	13.5	0.5	91.9*	-0.8	-41.7
NC(=O)CC(NC(=O)Cc1ccc(Br)cc1)c1ccc(N2CCC(Br)CC2)c([N+](=O)[O-])c1 (stereo not drawn)	49.2	0.7	14.1	-1.5	30.2
Cc1ccccc1Oc1cc(NC(=O)CCCn2nc(C)c([N+](=O)[O-])c2C)cc([N+](=O)[O-])c1	14.4	0.3	25.6	105.1*	39.0
CCc1ccc(OC)c(S(=O)(=O)Nc2ccc(Cc3ccncc3)cc2)c1	22.0	-0.5	22.8	101.1*	7.7
Cc1ccc(-c2cc(C(=O)Nc3cc(C)on3)c3ccccc3n2)cc1	-10.8	0.9	3.0	1.7	12.6
CC(C)(C)c1ccc(C(=O)Nc2ccc(C(=O)NCc3cccnc3)cc2)cc1	-12.2	0.7	3.4	112.9*	56.6
O=C(/C=C/c1cccc(Br)c1)c1ccc2c(c1)OCO2	43.0	1.6	77.7*	-2.8	-72.0
COCCNC(=O)Cn1nc(-c2ccc(C)cc2)c2ccccc2c1=O	13.9	0.7	3.1	2.1	11.8
CCCCc1ccc(Nc2nc(CCC)cc(=O)[nH]2)cc1	10.0	-1.5	102.3*	34.2	0.2
CC1CC1C(=O)OCC(=O)N(C)c1c(N)n(Cc2ccccc2)c(=O)[nH]c1=O (stereo not drawn)	19.6	0.3	-15.3	1.6	-4.7
CCC1(C)Cc2c(sc3nc(SC)n(Cc4ccccc4)c(=O)c23)CO1 (stereo not drawn)	-53.7	-1.6	95.8*	19.7	-117.6
COc1cccc(-c2nc(NCc3ccco3)c3ccccc3n2)c1O	14.0	-0.2	28.1	21.6	-10.7
O=C1/C(=C/c2ccncc2)Cc2ccccc21	2.4	-0.4	-7.0	-9.1	10.7
O=C(O)c1ccc(N=N/C(=N\Nc2ccc(C(=O)O)cc2)c2ccccc2)cc1	5.5	-0.1	15.3	19.3	-14.8
Cc1ccc(S(=O)(=O)N2CCN(C(=O)COC(=O)CSc3ccc(C)c(C)c3)CC2)c(C)c1	-3.7	.	.	.	.
CCOc1ccc(-c2cc3cc(OC)c(OC)cc3c(C)n2)cc1	1.8	0.6	-12.5	-5.3	-29.7
O=C1CCCN1CCC(=O)N1CCCC(Nc2ccc(F)c(F)c2)C1 (stereo not drawn)	-8.0	-1.2	-2.7	-2.6	6.3
Cc1ccc(-c2csc3ncnc(SCC(=O)Nc4nnc(C)s4)c23)cc1	-14.2	0.1	18.0	-5.1	-12.4

Compound activity from PubChem.
